PTK2B oligo ant – Pyk2 (human) oligomerization antagonism. Q14289. Q293 cells, Pyk2 FERM NanoBiT luminescence; hits give low values. z-score (the deposit names both 25 µM and 10 µM). actives 0.83% (n = 99,000). AID 1347419;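 active = Z-score of -3 or lower, scaled per plate to the spread of control and sample wells; inactive = z-score above -3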;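 note: negative z-score means lost luminescence so less FERM oligomerization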
CYP2C19 act – increases human CYP2C19 enzyme activity. P33261. recombinant CYP2C19, luciferin-H EGE luminescence; hits give high values; 0 = fully inhibited enzyme, 1 = untreated enzyme. activation factor at 5 µM. 96,000 tested, under 10 active. AID 1025;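 active = activation factor of at least 2 at 5 µM in the primary screen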;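 note: 0 = wells with 2.5 mM tranylcypromine and 1 = vehicle-only wells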
CYP2C9 inhib – inhibitors of human CYP2C9 | P11712 | CYP2C9 Supersomes, luciferin-H conversion, luminescence | inhibition, % at 5 µM | actives 20% (n = 96,000);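 active = blocking of liver enzyme CYP2C9 beyond about 50% at 5 µM, limit read from the data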
Cav32 inh – inhibitors of human Cav3.2 T-type calcium channel. actives 4% (n = 100,000). Cav3.2-expressing cells, Fluo-4 calcium fluorescence FDSS; hits give low values. B-score at 10 µM. O95180;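 active = single-dose well whose peak fluorescence ratio is a statistical outlier from its plate by either plate-standardised score or position-corrected B-score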
Target sequence (O95180 whole entry, looked up): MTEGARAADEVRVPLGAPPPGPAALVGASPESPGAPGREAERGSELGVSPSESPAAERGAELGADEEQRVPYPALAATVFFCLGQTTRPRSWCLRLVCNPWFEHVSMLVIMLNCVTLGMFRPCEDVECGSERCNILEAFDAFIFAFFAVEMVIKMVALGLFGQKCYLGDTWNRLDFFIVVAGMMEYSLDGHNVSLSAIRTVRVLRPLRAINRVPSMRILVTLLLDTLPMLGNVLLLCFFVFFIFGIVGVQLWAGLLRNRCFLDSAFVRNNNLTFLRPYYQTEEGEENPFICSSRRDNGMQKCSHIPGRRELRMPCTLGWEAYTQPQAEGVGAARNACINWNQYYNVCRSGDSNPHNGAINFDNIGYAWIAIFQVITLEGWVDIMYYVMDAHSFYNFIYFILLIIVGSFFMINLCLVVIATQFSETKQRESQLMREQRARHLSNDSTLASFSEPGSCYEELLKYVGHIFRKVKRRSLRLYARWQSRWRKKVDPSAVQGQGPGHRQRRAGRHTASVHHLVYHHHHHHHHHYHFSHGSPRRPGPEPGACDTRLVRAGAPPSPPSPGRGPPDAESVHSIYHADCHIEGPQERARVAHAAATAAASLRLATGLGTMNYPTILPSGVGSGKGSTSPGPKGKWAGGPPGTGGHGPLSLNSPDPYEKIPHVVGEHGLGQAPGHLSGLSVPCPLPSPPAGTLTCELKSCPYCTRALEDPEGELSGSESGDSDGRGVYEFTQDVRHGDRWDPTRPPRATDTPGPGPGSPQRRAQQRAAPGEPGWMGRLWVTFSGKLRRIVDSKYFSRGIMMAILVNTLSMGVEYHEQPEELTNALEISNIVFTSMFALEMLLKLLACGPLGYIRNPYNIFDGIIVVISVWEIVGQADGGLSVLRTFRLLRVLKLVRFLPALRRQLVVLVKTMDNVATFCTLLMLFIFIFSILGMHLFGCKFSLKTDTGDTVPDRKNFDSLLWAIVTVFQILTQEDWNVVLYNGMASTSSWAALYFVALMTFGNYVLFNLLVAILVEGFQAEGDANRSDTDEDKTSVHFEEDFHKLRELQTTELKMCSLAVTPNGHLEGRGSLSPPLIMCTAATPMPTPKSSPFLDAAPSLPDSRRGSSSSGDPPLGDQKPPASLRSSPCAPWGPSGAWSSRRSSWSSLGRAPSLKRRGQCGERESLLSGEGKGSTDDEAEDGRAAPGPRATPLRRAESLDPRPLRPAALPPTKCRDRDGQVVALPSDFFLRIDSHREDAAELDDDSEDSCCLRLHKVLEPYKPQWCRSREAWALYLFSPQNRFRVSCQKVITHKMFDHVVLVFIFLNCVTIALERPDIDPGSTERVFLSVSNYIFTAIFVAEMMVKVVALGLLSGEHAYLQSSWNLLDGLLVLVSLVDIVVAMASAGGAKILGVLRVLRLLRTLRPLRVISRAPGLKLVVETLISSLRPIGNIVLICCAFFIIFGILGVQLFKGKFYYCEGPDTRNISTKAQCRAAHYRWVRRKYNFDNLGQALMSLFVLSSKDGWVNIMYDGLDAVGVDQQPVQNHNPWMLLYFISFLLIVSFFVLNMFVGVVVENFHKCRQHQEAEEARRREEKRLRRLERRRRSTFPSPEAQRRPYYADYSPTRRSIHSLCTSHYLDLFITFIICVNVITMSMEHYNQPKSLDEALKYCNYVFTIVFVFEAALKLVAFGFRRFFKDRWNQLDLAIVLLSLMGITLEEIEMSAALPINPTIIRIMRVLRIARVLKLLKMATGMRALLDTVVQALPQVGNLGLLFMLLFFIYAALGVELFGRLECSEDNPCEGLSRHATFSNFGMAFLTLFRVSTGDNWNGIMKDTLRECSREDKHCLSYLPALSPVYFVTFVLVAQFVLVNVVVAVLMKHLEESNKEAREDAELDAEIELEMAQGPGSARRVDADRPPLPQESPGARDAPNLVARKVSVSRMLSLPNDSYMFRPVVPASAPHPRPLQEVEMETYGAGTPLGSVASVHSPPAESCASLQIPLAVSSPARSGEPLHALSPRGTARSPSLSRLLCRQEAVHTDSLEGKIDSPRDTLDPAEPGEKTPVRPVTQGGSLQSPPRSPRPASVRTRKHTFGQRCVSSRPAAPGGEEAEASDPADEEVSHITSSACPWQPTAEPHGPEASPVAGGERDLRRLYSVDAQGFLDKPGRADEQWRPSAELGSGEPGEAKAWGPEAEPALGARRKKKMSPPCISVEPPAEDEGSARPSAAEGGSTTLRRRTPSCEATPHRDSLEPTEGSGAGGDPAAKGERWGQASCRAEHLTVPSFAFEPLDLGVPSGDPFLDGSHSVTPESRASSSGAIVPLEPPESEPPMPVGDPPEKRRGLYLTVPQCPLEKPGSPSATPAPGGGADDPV
CYP2C19 inhib – blocks human cytochrome P450 2C19 | actives 21% (n = 96,000) | CYP2C19 Supersomes, luciferin-H EGE luminescence, 30 min | inhibition, % at 5 µM | P33261;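 active = CYP2C19 inhibition above a set limit at 5 µM in the primary screen, cut at about 50% in these data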;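 note: plate controls were negative control wells for no effect and 2.5 mM tranylcypromine positive control for full effect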
CYP2C9 activ – CYP2C9 (human) activation; recombinant CYP2C9, luciferin-H conversion, luminescence; hits give high values; factor 1 = untreated enzyme, 0 = blocked; activation factor at 5 µM; actives 1.4% (n = 96,000);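 active = activation factor of 2 or more for CYP2C9 at a 5 µM dose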;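 note: 0 = sulfaphenazole-blocked wells and 1 = vehicle-only wells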
Active calls of the source: *; . = no result shown. Compounds with a hit are over-represented: about 27% of the library has one in this group of screens.

SMILES	PTK2B oligo ant	CYP2C19 act	CYP2C9 inhib	Cav32 inh	CYP2C19 inhib	CYP2C9 activ
CC1(c2ccc(Cl)cc2)NC(=O)N(CC(=O)N2CCCC2)C1=O (stereo not drawn)	-0.68	1.1	-18.0	0.487	-5.3	1.2
CC(C)CC(NC(=O)C1CCCCC1)C(=O)N1CCN(c2ccccn2)CC1 (stereo not drawn)	0.13	0.9	10.4	0.313	8.3	0.9
Cc1ccccc1OC(C)C(=O)NC1CCCC1 (stereo not drawn)	0.03	0.3	41.6	0.0267	74.2*	0.6
O=S(=O)(c1ccc(N2CCOCC2)nc1)N1CCOCC1	0.73	1	-9.4	1.13	4.4	1.1
CCOc1cc(CNc2ccccc2)cc(Br)c1OCC(=O)NC(C)(C)C	-0.8	0.5	46.4	-5.08*	49.9	0.5
Cc1ccc(CNC(=O)Cn2c([N+](=O)[O-])cnc2C)cc1	0.36	1	0.2	0.0243	3.0	1
O=C(CC1C(=O)N(c2ccccc2)C(=O)N1C1CCCCC1)Nc1ccccc1 (stereo not drawn)	-1.25	0.5	18.4	0.21	52.4*	0.8
COC(=O)c1cc2sccc2n1CC(=O)Nc1cc(OC)cc(OC)c1	-2.2	0.5	39.4	-0.236	48.2	0.6
Cc1cc(-c2cc(N)n(-c3ccccc3)n2)c(C)n1C1CCCC1	-1.85	0.7	38.3	0.842	34.5	0.6
CC1=NN(C(=O)Cc2ccccc2)C(O)(c2cccnc2)C1 (stereo not drawn)	0.22	1	-9.8	0.677	3.8	1.1
COC(=O)c1nn(-c2ccc(Cl)cc2)c(=O)cc1Sc1ccccn1	1.45	0.9	4.1	0.199	10.6	1
COc1c(O)cccc1[C@@H](O)C1CCN(CCc2ccc(F)cc2)CC1	.	.	.	0.222	.	.
C#CCONC(=O)c1cc(OCC(F)(F)F)ccc1OCC(F)(F)F	-0.67	0.4	20.8	-0.712	61.0*	0.8
CS(=O)(=O)N(CC(=O)N1CCc2ccccc2C1)Cc1ccccc1	1	0.1	80.1*	.	86.3*	0.2
CC1=NC(=O)C(N=Nc2cccc(O)c2)N1c1ccccc1 (stereo not drawn)	-0.83	0.8	39.0	0.337	19.6	0.6
CCN(CC(=O)Nc1ccc2c(c1)OCCO2)c1nc(-c2cccnc2)nc2ccccc12	-0.79	0.3	56.4*	-1.51	65.8*	0.4
Cc1ccc(-n2c(SCC(=O)N3CCOCC3)nnc2-c2ccncc2)cc1	0.22	0.3	12.4	1.49	72.2*	0.9
COc1ccc(C(=O)NCc2ccccc2OC)c(OC)c1	-1.54	0.4	-164.1	0.124	55.6*	2.6*
COc1ccc(NS(=O)(=O)c2cccc(C(=O)OCC(=O)Nc3cc(C)on3)c2)cc1	-0.38	0.9	71.2*	-2.42	10.5	0.3
CC(OC(=O)Cc1coc2cc3c(cc12)CCC3)C(=O)NCc1ccc2c(c1)OCO2 (stereo not drawn)	0.15	0.8	13.2	-0.759	17.2	0.9
CC(C)(C)NC(=O)c1cccc(NC(=O)c2cccc(O)c2)c1	-0.55	1.1	17.2	0.853	-6.9	0.8
O=C(c1ccco1)N1CCN(Cc2nnnn2CCc2ccccc2)CC1	-0.43	0.9	13.9	0.169	12.8	0.9
CS(=O)(=O)Nc1ccccc1C(=O)Nc1ccc2c(c1)OCCO2	-0.13	0.9	73.4*	-0.187	10.7	0.3
Brc1ccc(-c2nc3ncccn3c2Nc2ccc3c(c2)OCCO3)o1	0.86	0.5	57.5*	-0.568	46.7	0.4
CS(=O)(=O)N1N=C(c2ccccc2)CC1c1cccs1 (stereo not drawn)	0.47	0.5	24.4	0.912	54.8*	0.8
SMILES	PTK2B oligo ant	CYP2C19 act	CYP2C9 inhib	Cav32 inh	CYP2C19 inhib	CYP2C9 activ
CC(=O)c1c(C)nc2ccc(Cl)cn12	-0.53	1.1	7.5	0.498	-5.5	0.9
COc1ccc(OCc2nnc(SCC(=O)NCc3ccco3)o2)cc1	0.37	0.8	71.8*	-0.0433	20.9	0.3
CCCC(=O)Nc1ccc(Cl)c(NC(=O)c2cccnc2Cl)c1	-1.05	1	8.0	0.137	1.6	0.9
Cc1cccc2sc(NC(=O)Cn3cccc3)nc12	.	0.5	56.5*	-2.75	49.4	0.4
COC(=O)c1ccc(C(=O)OC)c(N)c1	.	0.8	9.8	0.41	17.0	0.9
O=C(CSc1nnc(-c2ccco2)n1Cc1ccccc1)NCc1ccccc1	-0.86	.	.	-0.342	.	.

Source: PubChem (several laboratories)
